Screens (PubChem BioAssay)
FBPA Giardia inh = Giardia lamblia aldolase inhibition. purified Giardia FBPA. AID 2451. Potency, µM (top dose mostly 59.6 µM), inactives show at the top dose activity, negative = inhibition, hits mostly inhibitors. 0.71% of 290,000 active; also: % is scaled to controls: 0 for no effect and ±100 for the full control effect; nearly all actives have a fitted effect of over 55% in size
Target sequence (A8B2U2 whole entry, looked up): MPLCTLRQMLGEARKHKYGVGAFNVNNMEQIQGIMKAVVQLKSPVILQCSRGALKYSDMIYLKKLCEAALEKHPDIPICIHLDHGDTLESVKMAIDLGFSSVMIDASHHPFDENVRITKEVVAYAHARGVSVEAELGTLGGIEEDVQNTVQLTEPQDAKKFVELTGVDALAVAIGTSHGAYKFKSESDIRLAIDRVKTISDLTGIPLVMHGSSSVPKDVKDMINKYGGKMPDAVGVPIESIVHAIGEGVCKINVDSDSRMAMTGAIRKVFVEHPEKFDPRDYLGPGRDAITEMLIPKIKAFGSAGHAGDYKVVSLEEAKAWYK
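Giardia FBPA (40 nM reagent) was preincubated 10 min at RT with compound (up to 57.5 uM final), then substrate plus GAPDH/TPI/NAD/arsenate coupling system with diaphorase/resazurin was added; resorufin fluorescence (525/598 nm) was read after 20 min.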
TbPYK inhibitor = inhibitors of Trypanosoma brucei pyruvate kinase; TbPYK enzyme, Kinase-Glo Plus ATP luminescence, 45 min; AID 624173; Potency, µM (highest dose often 76.8 µM), inactives show at the highest dose activity, negative = inhibition, usual class: inhibitors; 0.12% of 410,000 active; also: % is scaled to controls: 0 for no effect and ±100 for the full control effect; nearly all actives have a fitted effect of over 50% in size
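In this concentration-response screen, enzyme-free wells defined baseline while DMSO plates tracked drift. Each reaction combined TbPYK, substrate, compound and 130 uM ADP for 45 min at room temperature. Kinase-Glo Plus luminescence gave the signal.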
LmPK inhibitor = blocks Leishmania mexicana pyruvate kinase activity; Potency, µM (series often up to 57.5 µM), without a hit: at the highest dose activity change, negative = inhibition, usual class: inhibitors; Q27686; purified LmPK, Kinase-Glo ATP luminescence, 1 h; 0.37% of 290,000 active; also: % is scaled to controls: 0 for no effect and ±100 for the full control effect
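qHTS format; LmPK 0.1 nM; substrates PEP 0.5 mM and ADP 0.1 mM. One-hour room-temperature incubation, then coupled luciferase luminescence; 0.5 nM enzyme wells mark activation.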
NS1 inh = blocks influenza NS1 protein function; Potency, µM (titrated, usually from 46.1 µM), without a hit: at the top dose activity, positive = more growth; 0.4% of 270,000 active; AID 2326; calls by dose curve; also: actives are rising curves; nearly all actives have a fitted effect of over 50% in size
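Compounds were scored for reversing the slow growth caused by influenza A NS1 in S. cerevisiae, measured by optical density at 600 nm. Assay medium contained 2% galactose at pH 6.0; NS1-free yeast of the same strain were the positive control.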
AMA1 RON2 block = disrupts binding of P. falciparum AMA1 to RON2 | Potency, µM (doses to about 58.2 µM), for the others: at the highest dose activity change, negative = inhibition, actives largely listed as inhibitors | AID 720542 | 0.2% of 360,000 active | AlphaScreen AMA1-biotinylated RON2 peptide binding;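 also: 0% = vehicle wells and -100% = peptide control; nearly all actives have a fitted effect of over 45% in size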
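AMA1 (3D7) with his tag at 25 nM final met compounds first, then biotinylated RON2 peptide at 25 nM; detection used donor plus acceptor beads, 10 µg/mL apiece, read by AlphaScreen after 30 min at room temperature.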
* marks the source's active call; other numbers are inactive results; [ ] = another dose, or the depositor's remark. Only some compounds are listed: those with a hit (about 1.2% of all), similar ones and a draw of the others. Unless noted, calls follow the shape of the dose curve; as a rule, active = well fitted curve in the direction sought with a large enough effect; inconclusive = small, poorly fitted or top-dose-only effect, or another doubt; inactive = no such curve, though single readings can be large; an effect the other way counts as inactive or inconclusive. Potency is read from the fitted curve at half-maximal effect.

`NS(=O)(=O)c1ccc(-c2ccc(C=C3C(=O)NC(=O)NC3=O)o2)cc1` gave FBPA Giardia inh -5%, TbPYK inhibitor 10µM*, LmPK inhibitor -14%, NS1 inh 6% and AMA1 RON2 block 9%.
Screening O=c1c2cc(C(F)(F)F)ccc2sn1-c1ccccc1 returned TbPYK inhibitor 7.1µM* and AMA1 RON2 block 8%.
For CCSc1nc2sc3c(c2c(=O)[nH]1)CC(C)(CC)OC3 (stereo unspecified) the results were FBPA Giardia inh -7%, TbPYK inhibitor -10%, LmPK inhibitor 3%, NS1 inh 8% and AMA1 RON2 block -6%.
`NC(=O)c1ccccc1NC(=O)/C=C/c1cccc(Cl)c1` gave FBPA Giardia inh 0%, LmPK inhibitor 0%, NS1 inh -8% and AMA1 RON2 block 2%.
For COc1cc2c(cc1CC=C(C)C)C(=O)C[C@@H](c1ccc(O)cc1)O2 the results were FBPA Giardia inh -3%.
For Cc1nc2cnc(N3CCN(C)CC3)nc2n(CCc2ccccc2)c1=O the results were FBPA Giardia inh -2%.
`NC(=O)C(=CNc1nc(-c2ccc(Cl)c(Cl)c2)cs1)C(N)=O` gave FBPA Giardia inh 18µM*, LmPK inhibitor -10% and NS1 inh 7%.
`COC(=O)C1=C(O)/C(=C\c2sccc2C)N=C1C` gave FBPA Giardia inh -7%, TbPYK inhibitor -4%, LmPK inhibitor -12%, NS1 inh 2% and AMA1 RON2 block -11%.
`COc1ccc(Cn2c(CNC(=O)Cc3cccc([N+](=O)[O-])c3)nc3cccnc32)cc1` gave TbPYK inhibitor 0%.
`COc1ccc(/C(N)=N/OC(=O)c2ccco2)cc1` gave FBPA Giardia inh 0%, TbPYK inhibitor -20%, LmPK inhibitor 11µM*, NS1 inh 2% and AMA1 RON2 block 10%.
Screening N#CCSc1ccc(-c2nc3ccccc3[nH]2)cn1 returned FBPA Giardia inh -12%, TbPYK inhibitor 0%, LmPK inhibitor 25µM*, NS1 inh -6% and AMA1 RON2 block 10%.
For CCOc1ccccc1C(=O)OCC(=O)Nc1ncc(C(F)(F)F)cc1Cl the results were FBPA Giardia inh 1%, TbPYK inhibitor 6%, LmPK inhibitor 1%, NS1 inh -4% and AMA1 RON2 block -3%.
For COC(=O)c1sc(NC(=O)c2cc(-c3ccccc3)nc3ccccc23)c(C#N)c1C the results were FBPA Giardia inh 1.4µM*, TbPYK inhibitor inconclusive, LmPK inhibitor 2%, NS1 inh 13% and AMA1 RON2 block 1%.
Cc1ccc(C)c(NC(=O)c2nn(C)c3c2CS(=O)(=O)c2ccccc2-3)c1 was read as TbPYK inhibitor 1%.
COc1ccc2c(c1)C(c1ccccc1C)CC(=O)O2 (stereo unspecified) was read as FBPA Giardia inh -12%[89.2 µM].
For COC[C@@H](c1ccc(C(F)(F)F)cc1)N1CCN(C2(C)CCN(C(=O)c3c(C)ncnc3C)CC2)C[C@@H]1C the results were TbPYK inhibitor 0%.
COc1cc(/C=N/N=C2/NC(=O)C(CC(=O)O)S2)ccc1OCc1ccc(Cl)cc1 (stereo unspecified) was read as FBPA Giardia inh 7%, TbPYK inhibitor 18µM*, LmPK inhibitor inconclusive, NS1 inh 7% and AMA1 RON2 block 55%.
For Oc1c(N=Nc2ccccn2)ccc2ccccc12 the results were FBPA Giardia inh -15%, TbPYK inhibitor inconclusive, LmPK inhibitor 13µM*, NS1 inh -177% and AMA1 RON2 block inconclusive.
Screening C[N+](C)(N)Cc1csc(-c2ccc(Cl)cc2)n1 returned NS1 inh -4%.
`Nc1nc(-c2ccccc2)c(N=Nc2cccc3ccccc23)s1` gave FBPA Giardia inh -8%, TbPYK inhibitor -7%, LmPK inhibitor -18%, NS1 inh 6% and AMA1 RON2 block 16µM*.
`Cc1ccccc1/C=N/Nc1nc2ccccc2[nH]1` gave FBPA Giardia inh -14%, TbPYK inhibitor 2%, LmPK inhibitor 2% and AMA1 RON2 block 71%.
For O=C(O)CCCn1c(=S)[nH]c2c(sc3ccc([N+](=O)[O-])cc32)c1=O the results were FBPA Giardia inh inconclusive, TbPYK inhibitor 20µM*, LmPK inhibitor inconclusive and AMA1 RON2 block 27%.
Screening O=C(/C=C/c1ccc(/C=C/C(=O)Nc2ccc(C3=NCCN3)cc2)cc1)Nc1ccc(C2=NCCN2)cc1 returned FBPA Giardia inh -5%.
Screening CC1(C)C[C@](C)(C(=O)c2ccccc2)C=C1c1ccccc1 returned FBPA Giardia inh 0%.
Screening Cc1cccc(N/C=C/C(=O)c2cccs2)c1C returned FBPA Giardia inh -4%, TbPYK inhibitor -12%, LmPK inhibitor 16µM*, NS1 inh -10% and AMA1 RON2 block -7%.
Screening O=C(O)CCC/C=C\CC1C2CCC(O2)C1CNNC(=O)Nc1ccccc1 (stereo unspecified) returned FBPA Giardia inh 1%.
Screening COc1ccc(NC(=O)c2noc3c2CCC3)cc1 returned FBPA Giardia inh -10%, TbPYK inhibitor -17%, LmPK inhibitor 16µM*, NS1 inh 2% and AMA1 RON2 block -9%.
For COc1ccc(NC(=O)N2CCCc3ccccc32)cc1 the results were FBPA Giardia inh -6%, TbPYK inhibitor -4%, LmPK inhibitor -6%, NS1 inh -11% and AMA1 RON2 block 0%.
`O=C(N/N=C/c1ccncc1)c1ccccn1` gave FBPA Giardia inh inconclusive, TbPYK inhibitor -2%, LmPK inhibitor -26%, NS1 inh 8% and AMA1 RON2 block 37%.
For CNC(=S)N1N=C(c2ccc(C)cc2)CC1c1ccc(N(C)C)cc1 (stereo unspecified) the results were FBPA Giardia inh -30%, TbPYK inhibitor -6%, LmPK inhibitor 4% and AMA1 RON2 block 28µM*.
For COc1ccc(N2CSC3=C(C#N)C(c4cc(OC)ccc4OC)CC(=O)N3C2)c(OC)c1 (stereo unspecified) the results were FBPA Giardia inh 1.6µM*, TbPYK inhibitor 7.9µM*, LmPK inhibitor 2%, NS1 inh -36% and AMA1 RON2 block 44%.
For Cc1ccccc1-n1sc2cc(F)ccc2c1=O the results were FBPA Giardia inh inconclusive, TbPYK inhibitor 8.9µM*, LmPK inhibitor 21% and AMA1 RON2 block 6%.
For CC(C)NC(=O)c1ccc(-n2c(=S)[nH]c3ccccc3c2=O)cc1 the results were FBPA Giardia inh -5% and LmPK inhibitor 0%.
O=C(CCS(=O)(=O)c1ccccc1)N(Cc1cccnc1)c1nc2c(Cl)cccc2s1 was read as TbPYK inhibitor 2%.
`COc1cc(O)oc1C=Nc1ccc(Cl)cc1` gave FBPA Giardia inh 0%, TbPYK inhibitor -2%, LmPK inhibitor -3%, NS1 inh -14% and AMA1 RON2 block 15%.
`O=C(Nc1ccc(F)cc1)c1nc[nH]c1C(=O)O` gave FBPA Giardia inh 2%, TbPYK inhibitor 20%, LmPK inhibitor 0%, NS1 inh 2% and AMA1 RON2 block 14µM*.
